Data taken from article PMC11006913.

molecular target: ALX3 (Homo sapiens, UniProt O95076 139-225, N203S); experiment: PBM; 200 nM protein, PBS; details: dsDNA, one strand shown
Sequence (O95076 139-225 N203S): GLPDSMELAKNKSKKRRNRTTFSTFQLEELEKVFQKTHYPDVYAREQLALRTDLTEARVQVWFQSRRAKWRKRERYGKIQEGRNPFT

Compared with AGCCACGG, CCGGCAGG is higher in binding signal: 7.74 upbm affinity estimate (log intensity, higher = more binding, comparable within an allelic series) for the first, 7.86 upbm affinity estimate (log intensity, higher = more binding, comparable within an allelic series) for the second.

First: CCGGACGG
Second: CAGCCTCC
The binding signal of the first is higher: 7.72 upbm affinity estimate (log intensity, higher = more binding, comparable within an allelic series) for the first, 7.61 upbm affinity estimate (log intensity, higher = more binding, comparable within an allelic series) for the second.

In the case of CCCCCTTC, the binding signal is reported as 7.33 upbm affinity estimate (log intensity, higher = more binding, comparable within an allelic series).

molecular target: PRRX1 (Homo sapiens, UniProt P54821 80-166); experiment: PBM; 200 nM protein, PBS; details: dsDNA, one strand shown
Sequence (P54821 80-166): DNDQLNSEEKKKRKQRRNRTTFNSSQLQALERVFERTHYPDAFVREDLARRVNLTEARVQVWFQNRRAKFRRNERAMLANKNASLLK

First: TAATTTGA
Second: CCCCAGGC
The binding signal of the first is higher: 13.2 upbm affinity estimate (log intensity, higher = more binding, comparable within an allelic series) for the first, 9.25 upbm affinity estimate (log intensity, higher = more binding, comparable within an allelic series) for the second.

First: CAGGAAGG
Second: CAGGCTTC
The binding signal of the first is lower: 8.96 upbm affinity estimate (log intensity, higher = more binding, comparable within an allelic series) for the first, 9.5 upbm affinity estimate (log intensity, higher = more binding, comparable within an allelic series) for the second.

Going from GCCCCGAC to GGGGGAAC, the binding signal rises from 9.52 upbm affinity estimate (log intensity, higher = more binding, comparable within an allelic series) to 9.62 upbm affinity estimate (log intensity, higher = more binding, comparable within an allelic series).

First: GAGGTTGC
Second: CCCCCCAG
The binding signal of the first is lower: 8.94 upbm affinity estimate (log intensity, higher = more binding, comparable within an allelic series) for the first, 9.37 upbm affinity estimate (log intensity, higher = more binding, comparable within an allelic series) for the second.

molecular target: HOXA2 (Homo sapiens, UniProt O43364 129-215); experiment: PBM; 200 nM protein, PBS; details: dsDNA, one strand shown
Sequence (O43364 129-215): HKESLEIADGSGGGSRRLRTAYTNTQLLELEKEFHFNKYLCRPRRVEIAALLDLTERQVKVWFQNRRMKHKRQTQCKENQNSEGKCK

Going from CAGGAAGG to CAGGCTTC, the binding signal rises from 7.14 upbm affinity estimate (log intensity, higher = more binding, comparable within an allelic series) to 7.25 upbm affinity estimate (log intensity, higher = more binding, comparable within an allelic series).

First: ATGAATGA
Second: GCCCCGAC
The binding signal of the first is higher: 9.56 upbm affinity estimate (log intensity, higher = more binding, comparable within an allelic series) for the first, 7.3 upbm affinity estimate (log intensity, higher = more binding, comparable within an allelic series) for the second.

In the case of CCCCCCAG, the binding signal is reported as 6.91 upbm affinity estimate (log intensity, higher = more binding, comparable within an allelic series).

molecular target: HOXB6 (Homo sapiens, UniProt P17509 132-218); experiment: PBM; 200 nM protein, PBS; details: dsDNA, one strand shown
Sequence (P17509 132-218): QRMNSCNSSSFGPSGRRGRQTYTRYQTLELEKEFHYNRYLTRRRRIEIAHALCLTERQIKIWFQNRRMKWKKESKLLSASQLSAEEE

First: CCGGACGG
Second: CAGCCTCC
The binding signal of the first is higher: 9.05 upbm affinity estimate (log intensity, higher = more binding, comparable within an allelic series) for the first, 8.88 upbm affinity estimate (log intensity, higher = more binding, comparable within an allelic series) for the second.

GCCCGGAC and GCCGGCCC are the same in binding signal: 8.94 upbm affinity estimate (log intensity, higher = more binding, comparable within an allelic series) for the first, 8.94 upbm affinity estimate (log intensity, higher = more binding, comparable within an allelic series) for the second.
